This is part of a sample that, as a whole, favours compounds with a hit. Of some 79,000 tested, about 15% had one in any assay. Activity calls are given as the source filed them. No stated cut-off is given here; in the data, active means growth inhibition above about 70%; inactive means the rest.
Legend:
[1] = NCI Yeast Anticancer Drug Screen. Data for the rad50 strain (AID 155);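 further: 0% = growth of vehicle-only cultures of the same strain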; conditions: S. cerevisiae rad50 strain growth inhibition, stronger effect = higher value
Summary of the method: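 DNA repair mutant yeast, compound exposure, growth read-out; inhibition is taken relative to vehicle.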

[2] = NCI Yeast Anticancer Drug Screen. Data for the mec2-1 strain (AID 157); conditions: S. cerevisiae mec2-1 strain, stronger effect = higher value
Summary of the method: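 Using mec2-1 yeast: add compound, measure growth, express inhibition versus vehicle-treated cultures.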

[3] = NCI Yeast Anticancer Drug Screen. Data for the sgs1 mgt1 strain (AID 161);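 further: 0% = growth of cultures given vehicle only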; conditions: S. cerevisiae sgs1 mgt1 strain, stronger effect = higher value
Summary of the method: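 Percent growth inhibition was derived by comparing compound-exposed mutant yeast with vehicle-exposed cultures. The strain carries alterations in DNA damage repair.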

[4] = NCI Yeast Anticancer Drug Screen. Data for the cln2 rad14 strain (AID 165);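 further: 0% = growth equal to vehicle treated cultures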; conditions: S. cerevisiae cln2 rad14 strain, stronger effect = higher value
Summary of the method: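 Yeast strain cln2 rad14, bearing defects in cell cycle control and DNA repair, serves as the test system; values reflect growth inhibition compared with vehicle.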

[5] = NCI Yeast Anticancer Drug Screen. Data for the bub3 strain (AID 167); conditions: S. cerevisiae bub3 mutant strain, stronger effect = higher value
Summary of the method: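 In this screen, a yeast mutant lacking normal mitotic checkpoint function is challenged with compound. Relative growth versus vehicle gives the inhibition value.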

[6] = NCI Yeast Anticancer Drug Screen. Data for the mlh1 rad18 strain (AID 175); conditions: S. cerevisiae mlh1 rad18 strain growth inhibition, stronger effect = higher value
Summary of the method: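 Steps: expose repair-defective yeast to compound; measure growth; express inhibition against vehicle-treated controls.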

[7] = at 5.0 µM (retest, dose inferred, filed as 0.5)
[8] = at 50.0 µM (retest, dose inferred, filed as 5.0)

Measured: growth inhibition

NC(=O)c1ccccc1OC(=O)NCCO
inactive: [1]; [7] 6% | [1]; [8] -3% | [1]; at 50.0 µM 3.2% | [2]; [7] -2% | [2]; [8] -5% | [2]; at 50.0 µM -1.7% | [3]; [7] 3% | [3]; [8] 2% | [3]; at 50.0 µM -1.2% | [4]; [7] -1% | [4]; [8] -7% | [4]; at 50.0 µM 35.8% | [5]; [7] -4% | [5]; [8] 3% | [5]; at 50.0 µM 1.7% | [6]; [7] 0% | [6]; [8] 7% | [6]; at 50.0 µM 7.35%

CCOC(=O)N1CCN(C(=S)N/N=C(\C)c2ncccn2)CC1
inactive: [1]; [7] 4% | [2]; [7] 9% | [3]; [7] -5% | [4]; [7] -40% | [5]; [7] -22% | [6]; [7] -4%
active: [1]; [8] 99% | [1]; at 50.0 µM 99.4% | [2]; [8] 99% | [2]; at 50.0 µM 99.7% | [3]; [8] 99% | [3]; at 50.0 µM 99.4% | [4]; [8] 99% | [4]; at 50.0 µM 99.1% | [5]; [8] 99% | [5]; at 50.0 µM 99.5% | [6]; [8] 99% | [6]; at 50.0 µM 99.2%

Clc1cc2n[nH]nc2c(Cl)c1Cl
active: [1]; at 50.0 µM 74.8% | [2]; [8] 84% | [2]; at 50.0 µM 95.9% | [3]; [8] 83% | [4]; at 50.0 µM 88.7% | [5]; at 50.0 µM 85.8%
inactive: [1]; [7] -6% | [1]; [8] 63% | [2]; [7] 6% | [3]; [7] 16% | [3]; at 50.0 µM 46.8% | [4]; [7] -17% | [4]; [8] 65% | [5]; [7] -13% | [5]; [8] 48%

COc1ccc(OP2(Oc3ccc(OC)cc3)=NP(Oc3ccc(OC)cc3)(Oc3ccc(OC)cc3)=NP(Oc3ccc(OC)cc3)(Oc3ccc(OC)cc3)=NP(Oc3ccc(OC)cc3)(Oc3ccc(OC)cc3)=N2)cc1
inactive: [1]; [7] 41% | [1]; [8] 2% | [1]; at 50.0 µM 61.3% | [2]; [7] 7% | [2]; [8] -9% | [2]; at 50.0 µM 65.8% | [3]; [8] 28% | [3]; at 50.0 µM 67.3% | [4]; [7] 0% | [4]; [8] -13% | [4]; at 50.0 µM 24.1% | [5]; [7] 20% | [5]; [8] 35% | [5]; at 50.0 µM 54.5% | [6]; [7] 17% | [6]; [8] -2%
active: [3]; [7] 71% | [6]; at 50.0 µM 78.8%

Cc1ccc(NC(=O)Cc2nc3ccccc3s2)c(C)c1
inactive: [1]; [7] 7% | [2]; [7] 9% | [3]; [7] 20% | [4]; [7] 6% | [5]; [7] 29% | [6]; [7] 14%
active: [1]; [8] 99% | [1]; at 50.0 µM 98.7% | [2]; [8] 98% | [2]; at 50.0 µM 99.3% | [3]; [8] 99% | [3]; at 50.0 µM 99.5% | [4]; [8] 91% | [4]; at 50.0 µM 95.7% | [5]; [8] 99% | [5]; at 50.0 µM 99% | [6]; [8] 99% | [6]; at 50.0 µM 99%

O=C(CNc1cccc([N+](=O)[O-])c1)Nn1c(-c2ccccc2)nc2ccccc2c1=O
inactive: [1]; [7] 2% | [1]; [8] 30% | [1]; at 50.0 µM 55.5% | [2]; [7] -3% | [2]; [8] 17% | [2]; at 50.0 µM 18.4% | [3]; [7] 3% | [3]; [8] 21% | [3]; at 50.0 µM 62.7% | [4]; [7] 12% | [4]; [8] 35% | [4]; at 50.0 µM 38.6% | [5]; [7] -18% | [5]; [8] 9% | [5]; at 50.0 µM 54.6% | [6]; [7] 7% | [6]; [8] 41%
active: [6]; at 50.0 µM 76.7%

CC(=O)OC1COC(n2ccc3cc(Br)c([N+](=O)[O-])cc32)C(OC(C)=O)C1OC(C)=O (stereo unspecified)
inactive: [1]; [7] -16% | [1]; [8] 2% | [1]; at 50.0 µM 69.7% | [2]; [7] -5% | [2]; [8] 8% | [2]; at 50.0 µM 4.55% | [3]; [7] -25% | [3]; [8] 47% | [4]; [7] -45% | [4]; [8] 3% | [4]; at 50.0 µM 5.45% | [5]; [7] -23% | [6]; [7] -27% | [6]; [8] 36% | [6]; at 50.0 µM 47.9%
active: [3]; at 50.0 µM 78% | [5]; [8] 71% | [5]; at 50.0 µM 83.5%

Nc1nc(-c2ccc(Cl)cc2)c(N=Nc2ccc(Br)cc2)s1
inactive: [1]; [7] 1% | [2]; [7] -20% | [3]; [7] 3% | [4]; [7] -11% | [5]; [7] -17%
active: [1]; [8] 93% | [1]; at 50.0 µM 97.5% | [2]; [8] 96% | [2]; at 50.0 µM 98% | [3]; [8] 94% | [3]; at 50.0 µM 98.3% | [4]; [8] 89% | [4]; at 50.0 µM 95.4% | [5]; [8] 91% | [5]; at 50.0 µM 96.5%

CC(C)/C(Cl)=N\OC(=O)Nc1cccc(F)c1
inactive: [1]; [7] 14% | [1]; [8] 65% | [1]; at 50.0 µM -5.85% | [2]; [7] -7% | [2]; [8] 45% | [2]; at 50.0 µM 63% | [3]; [7] -6% | [4]; [7] 41% | [4]; [8] 28% | [4]; at 50.0 µM 25.9% | [5]; [7] -13% | [5]; at 50.0 µM 69.7%
active: [3]; [8] 96% | [3]; at 50.0 µM 82.9% | [5]; [8] 82%

Cc1c(O)c(Br)c(C)c(O)c1Br (tested in a mixture with another compound)
active: [1]; [8] 85% | [1]; at 50.0 µM 75.8% | [3]; [8] 90% | [3]; at 50.0 µM 80.6% | [5]; [8] 77% | [6]; [8] 86%
inactive: [1]; [7] 0% | [2]; [7] 21% | [2]; [8] 69% | [2]; at 50.0 µM 49.8% | [3]; [7] -2% | [4]; [7] -2% | [4]; [8] 47% | [4]; at 50.0 µM 1.05% | [5]; [7] 1% | [5]; at 50.0 µM 61.6% | [6]; [7] 8% | [6]; at 50.0 µM 62.1%

Source: PubChem BioAssay (NCI)
